Reference: ChEMBL document CHEMBL1961873, “Compounds: GSK PKIS; Assays: Nanosyn kinase panel” (2012)
Several values for one entry are separate records, joined by “and”; a condition that tells them apart may be missing. Equal values may be shown once.

These compounds were tested against Mitogen-activated protein kinase kinase kinase kinase 4 (Homo sapiens) (UniProt O95819). Conditions: at 1 µM.
Mitogen-activated protein kinase kinase kinase kinase 4 (Homo sapiens), sequence (O95819 2-1239 limits assumed): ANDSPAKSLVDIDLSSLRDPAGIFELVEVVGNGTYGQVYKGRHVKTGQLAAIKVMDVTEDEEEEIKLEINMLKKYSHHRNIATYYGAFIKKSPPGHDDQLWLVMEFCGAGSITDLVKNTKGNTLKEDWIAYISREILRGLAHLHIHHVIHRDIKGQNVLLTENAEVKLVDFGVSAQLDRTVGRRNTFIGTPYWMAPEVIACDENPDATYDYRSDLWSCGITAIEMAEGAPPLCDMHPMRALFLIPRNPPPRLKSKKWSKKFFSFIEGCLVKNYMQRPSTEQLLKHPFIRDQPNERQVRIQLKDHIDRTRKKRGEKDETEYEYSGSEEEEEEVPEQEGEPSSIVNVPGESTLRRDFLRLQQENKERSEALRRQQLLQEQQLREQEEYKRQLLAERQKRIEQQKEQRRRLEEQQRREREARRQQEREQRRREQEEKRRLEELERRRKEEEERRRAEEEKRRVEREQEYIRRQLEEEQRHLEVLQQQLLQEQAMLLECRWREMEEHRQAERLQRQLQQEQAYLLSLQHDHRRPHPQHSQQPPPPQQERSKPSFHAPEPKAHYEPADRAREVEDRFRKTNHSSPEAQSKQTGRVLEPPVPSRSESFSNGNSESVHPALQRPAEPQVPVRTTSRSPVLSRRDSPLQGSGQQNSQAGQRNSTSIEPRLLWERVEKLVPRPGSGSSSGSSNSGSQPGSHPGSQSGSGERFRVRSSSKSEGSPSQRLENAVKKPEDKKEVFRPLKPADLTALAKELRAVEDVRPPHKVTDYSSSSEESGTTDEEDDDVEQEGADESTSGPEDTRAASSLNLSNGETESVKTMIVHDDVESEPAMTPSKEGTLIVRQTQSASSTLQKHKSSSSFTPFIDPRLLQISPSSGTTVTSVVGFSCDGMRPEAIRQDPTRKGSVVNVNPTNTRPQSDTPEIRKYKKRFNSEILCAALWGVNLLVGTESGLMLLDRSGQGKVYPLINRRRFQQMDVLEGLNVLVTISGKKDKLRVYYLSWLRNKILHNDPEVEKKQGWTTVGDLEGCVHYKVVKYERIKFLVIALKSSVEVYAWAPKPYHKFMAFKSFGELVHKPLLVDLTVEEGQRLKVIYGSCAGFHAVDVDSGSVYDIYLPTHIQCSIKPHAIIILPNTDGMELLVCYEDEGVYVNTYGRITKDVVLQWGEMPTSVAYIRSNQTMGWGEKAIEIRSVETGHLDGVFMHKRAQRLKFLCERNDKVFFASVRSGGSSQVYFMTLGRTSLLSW

Row | SMILES | inhibition
1 | CNC(=O)c1cncc(/C=C/c2ccccc2C)c1 | 19.7%
2 | CC(C)c1ccc(-c2cc(-c3c[nH]nc3-c3ccccn3)ccn2)cc1 | 53.8%
3 | Fc1cccc(COc2ccc(Nc3ncncc3C#Cc3ccccc3)cc2Cl)c1 | 15%
4 | NS(=O)(=O)c1ccc(N/N=C2\C(=O)Nc3cccc(CCc4ccncc4)c32)cc1 | 16.9%
5 | CCn1c(-c2nonc2N)nc2cncc(C(=O)NCCNC)c21 | 11.3%
6 | CS(=O)(=O)CCNCc1ccc(-c2ccc3ncnc(Nc4ccc(OCc5cccc(C(F)(F)F)c5)cc4)c3c2)o1 | 6.36%
7 | Cc1cc(O)cc(C)c1/C=C/c1cncc(C(=O)OC(C)(C)C)c1 | 15.2%
8 | O=C(O[C@H]1CN[C@H](C#Cc2cc3ncnc(Nc4ccc(OCc5cccc(F)c5)c(Cl)c4)c3s2)C1)N1CCOCC1 | 8.44%
9 | c1ccc(-c2n[nH]cc2-c2ccnc(-c3ccc(OCCn4ccnc4)cc3)c2)nc1 | 81.8%
10 | c1cnn2ncc(-c3ccnc(NCCCN4CCOCC4)n3)c2c1 | 8.87%
11 | O=C(O[C@H]1CN[C@H](C#Cc2cc3ncnc(Nc4ccc5c(ccn5Cc5cc(F)ccc5F)c4)c3s2)C1)N1CCOCC1 | 5.63%
12 | O=C(O[C@H]1CN[C@H](C#Cc2cc3ncnc(Nc4ccc5c(cnn5Cc5ccccc5)c4)c3s2)C1)N1CCOCC1 | 2.37%
13 | COc1ccc(Nc2ncc(-c3ccccc3)o2)cc1OC | 48.3%
14 | CC1=C(C(=O)Nc2ccc3[nH]nc(C)c3c2)C(c2ccc(C(F)(F)F)cc2)CC(=O)N1 (configuration not stated) | 1.55%
15 | Cn1c(-c2nonc2N)nc2cnccc21 | 26.2%
16 | CCS(=O)(=O)c1ccc(OC)c(Nc2ncc(-c3cccc(F)c3)o2)c1 | 19.2%

Row | SMILES | inhibition
17 | Cc1nnc(-c2cccc(-c3ccc(C(=O)NCC4CC4)cc3)c2)o1 | 14.1%
18 | COc1cc2c(cc1Nc1nc(Nc3cccc(F)c3C(N)=O)c3cc[nH]c3n1)N(C(=O)CN1CCN(C(C)C)CC1)CC2 | 3.14%
19 | COc1cc(N2CCN(C(C)C)CC2)ccc1Nc1nc(Nc2cccc(F)c2C(=O)O)c2cc[nH]c2n1 | 10.1%
20 | NC(=O)c1ccc2c(-c3ccnc(NCCCO)n3)c(-c3ccc(F)cc3)nn2c1 | 51.7%
21 | COc1ccccc1-c1cc(/C=C2\C(=O)Nc3ncc(Br)cc32)cc(Br)c1O | 14%
22 | COC(=O)Nc1nc2ccc(Oc3ccc(NC(=O)Nc4cc(C(F)(F)F)ccc4F)cc3)cc2s1 | 8.34%
23 | CN1CCC(C(=O)Nc2n[nH]c3nc(-c4ccc(O)cc4)c(Br)cc23)CC1 | 35.4% and 22.5%
24 | CCOc1ccc2c(-c3ccnc(Nc4cc(OC)cc(C(F)(F)F)c4)n3)cnn2n1 | 8.47%
25 | CC1=C(C(=O)Nc2ccc3[nH]ncc3c2)C(c2ccc(F)cc2)N=C(c2ccc(C(F)(F)F)nc2)N1 (configuration not stated) | 2.92%
26 | Nc1ncnc2occ(-c3ccc(NC(=O)Nc4cc(C(F)(F)F)ccc4F)cc3)c12 | 22.3% and 6.15%
27 | CCS(=O)(=O)c1ccc(OC)c(Nc2ncc(-c3cccc(C(C)=O)c3)o2)c1 | 10.2%
28 | FC(F)(F)CNc1nccc(-c2cnn3ncccc23)n1 | 3.37%
29 | CN(C)CCNC(=O)Nc1ccc(N(C)c2ccnc(Nc3ccc(CS(C)(=O)=O)cc3)n2)cc1 | 14.6%
30 | Nc1nccc(-c2c(-c3ccc(F)cc3)ncn2C2CCNCC2)n1 | 11.7% and 20.6%
31 | CN1CCC(n2cnc(-c3ccc(F)cc3)c2-c2ccnc(NCCO)n2)CC1 | 17.5%

Each compound was assayed against Dual specificity mitogen-activated protein kinase kinase 1 (Homo sapiens) (UniProt Q02750). Conditions: at 0.1 µM.
Dual specificity mitogen-activated protein kinase kinase 1 (Homo sapiens), sequence (Q02750 whole entry): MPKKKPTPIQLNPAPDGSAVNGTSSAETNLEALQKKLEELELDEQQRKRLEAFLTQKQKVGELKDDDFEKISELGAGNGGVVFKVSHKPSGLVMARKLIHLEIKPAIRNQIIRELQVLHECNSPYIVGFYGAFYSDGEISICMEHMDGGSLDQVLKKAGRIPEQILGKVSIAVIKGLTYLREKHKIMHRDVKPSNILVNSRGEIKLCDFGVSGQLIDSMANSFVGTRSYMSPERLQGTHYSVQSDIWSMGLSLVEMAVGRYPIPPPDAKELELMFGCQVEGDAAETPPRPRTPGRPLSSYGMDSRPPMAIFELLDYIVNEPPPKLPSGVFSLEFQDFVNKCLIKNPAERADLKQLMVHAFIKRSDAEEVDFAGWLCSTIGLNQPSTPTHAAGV

Row | SMILES | inhibition
32 | CNC(=O)c1cncc(/C=C/c2ccccc2C)c1 | 6.36%
33 | CC(C)c1ccc(-c2cc(-c3c[nH]nc3-c3ccccn3)ccn2)cc1 | 0.36%
34 | Fc1cccc(COc2ccc(Nc3ncncc3C#Cc3ccccc3)cc2Cl)c1 | 6%
35 | NS(=O)(=O)c1ccc(N/N=C2\C(=O)Nc3cccc(CCc4ccncc4)c32)cc1 | 1.96%
36 | CCn1c(-c2nonc2N)nc2cncc(C(=O)NCCNC)c21 | 4.81%
37 | CS(=O)(=O)CCNCc1ccc(-c2ccc3ncnc(Nc4ccc(OCc5cccc(C(F)(F)F)c5)cc4)c3c2)o1 | 3.29%
38 | Cc1cc(O)cc(C)c1/C=C/c1cncc(C(=O)OC(C)(C)C)c1 | 4.02%
39 | O=C(O[C@H]1CN[C@H](C#Cc2cc3ncnc(Nc4ccc(OCc5cccc(F)c5)c(Cl)c4)c3s2)C1)N1CCOCC1 | 6.24%
40 | c1ccc(-c2n[nH]cc2-c2ccnc(-c3ccc(OCCn4ccnc4)cc3)c2)nc1 | 5.95%
41 | c1cnn2ncc(-c3ccnc(NCCCN4CCOCC4)n3)c2c1 | 4.91%
42 | O=C(O[C@H]1CN[C@H](C#Cc2cc3ncnc(Nc4ccc5c(ccn5Cc5cc(F)ccc5F)c4)c3s2)C1)N1CCOCC1 | 5.1%
43 | O=C(O[C@H]1CN[C@H](C#Cc2cc3ncnc(Nc4ccc5c(cnn5Cc5ccccc5)c4)c3s2)C1)N1CCOCC1 | -0.35%
44 | COc1ccc(Nc2ncc(-c3ccccc3)o2)cc1OC | 0.51%
45 | CC1=C(C(=O)Nc2ccc3[nH]nc(C)c3c2)C(c2ccc(C(F)(F)F)cc2)CC(=O)N1 (configuration not stated) | 6.17%
46 | Cn1c(-c2nonc2N)nc2cnccc21 | 4.67%
47 | CCS(=O)(=O)c1ccc(OC)c(Nc2ncc(-c3cccc(F)c3)o2)c1 | 4.98%

Row | SMILES | inhibition
48 | Cc1nnc(-c2cccc(-c3ccc(C(=O)NCC4CC4)cc3)c2)o1 | 8.77%
49 | COc1cc2c(cc1Nc1nc(Nc3cccc(F)c3C(N)=O)c3cc[nH]c3n1)N(C(=O)CN1CCN(C(C)C)CC1)CC2 | 0.13%
50 | COc1cc(N2CCN(C(C)C)CC2)ccc1Nc1nc(Nc2cccc(F)c2C(=O)O)c2cc[nH]c2n1 | 4.86%
51 | NC(=O)c1ccc2c(-c3ccnc(NCCCO)n3)c(-c3ccc(F)cc3)nn2c1 | 6.94%
52 | COc1ccccc1-c1cc(/C=C2\C(=O)Nc3ncc(Br)cc32)cc(Br)c1O | 6.54%
53 | COC(=O)Nc1nc2ccc(Oc3ccc(NC(=O)Nc4cc(C(F)(F)F)ccc4F)cc3)cc2s1 | 0.28%
54 | CN1CCC(C(=O)Nc2n[nH]c3nc(-c4ccc(O)cc4)c(Br)cc23)CC1 | 6.37% and 2.39%
55 | CCOc1ccc2c(-c3ccnc(Nc4cc(OC)cc(C(F)(F)F)c4)n3)cnn2n1 | 0.11%
56 | CC1=C(C(=O)Nc2ccc3[nH]ncc3c2)C(c2ccc(F)cc2)N=C(c2ccc(C(F)(F)F)nc2)N1 (configuration not stated) | -0.07%
57 | Nc1ncnc2occ(-c3ccc(NC(=O)Nc4cc(C(F)(F)F)ccc4F)cc3)c12 | 1.15% and -1.72%
58 | CCS(=O)(=O)c1ccc(OC)c(Nc2ncc(-c3cccc(C(C)=O)c3)o2)c1 | 3.55%
59 | FC(F)(F)CNc1nccc(-c2cnn3ncccc23)n1 | 1.61%
60 | CN(C)CCNC(=O)Nc1ccc(N(C)c2ccnc(Nc3ccc(CS(C)(=O)=O)cc3)n2)cc1 | 4.9%
61 | Nc1nccc(-c2c(-c3ccc(F)cc3)ncn2C2CCNCC2)n1 | -1.59% and 0.76%
62 | CN1CCC(n2cnc(-c3ccc(F)cc3)c2-c2ccnc(NCCO)n2)CC1 | 4.13%
